IL-1B inflam inh – qHTS for Inhibitors of Inflammasome Signaling: IL-1-beta AlphaLISA Primary Screen; THP-1 LPS/ATP IL-1B secretion, AlphaLISA, 16 h; stronger effect = lower value; hit rate 4.7% among 360,000; activity change, % at 57.5 µM; in the data active = activity change below about -50%; inconclusive = mostly about -30% to -49%
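THP-1 cells pretreated 1 hr with compounds (up to 57.5 uM final), then stimulated with LPS (250 ng/mL final) plus ATP (1.25 mM final); secreted IL-1B measured by AlphaLISA after 16 hr, decreased signal indicating inhibition.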
HT1080-NT tox – qHTS for induction of synthetic lethality in tumor cells producing 2HG: qHTS for the HT-1080-NT fibrosarcoma cell line | Potency, µM (doses to about 46.1 µM), inactives show at the top dose activity, negative = less viability, hits mostly cytotoxic | HT-1080-NT fibrosarcoma viability, CellTiter-Glo ATP luminescence, 48 h | hit rate 1.6% among 360,000;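 note: NT is the 2HG producing partner of a matched IDH1 knockdown line; potency is the fitted concentration of half-maximal effect; 0% = DMSO-treated cells and -100% = media-only wells without cells; nearly all actives have a fitted effect of over 55% in size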
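Read-out is CellTiter-Glo luminescence after 10 minutes at room temperature, following 48 hours' compound treatment of HT-1080-NT cells (750 cells/well, RPMI, 5% FBS, 37 degrees C).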
HT1080 IDH1KD tx – qHTS for induction of synthetic lethality in tumor cells producing 2HG: qHTS for the HT-1080-IDH1KD cell line; HT-1080 IDH1 knockdown viability, ATP luminescence, 48 h; Potency, µM (top dose mostly 46.1 µM), inactives show top-dose activity, negative = toxicity, usual class: cytotoxic; hit rate 2% among 360,000; AID 686971, 2013;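 note: potency is the fitted concentration of half-maximal effect; 0% = DMSO wells and -100% = cell-free medium wells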
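Using the IDH1-knockdown HT-1080 line run in the same batch and compound series as the NT line, viability after 48 h at 37 °C was determined by CellTiter-Glo luminescence and expressed as % activity.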
DT40 TDP1 CPT – qHTS for Inhibitors of human tyrosyl-DNA phosphodiesterase 1 (TDP1): qHTS in cells in presence of CPT; chicken DT40 Tdp1-/-;hTDP1 cells + 20 nM CPT, ATP luminescence, 48 h; Potency, µM (series often up to 46.2 µM), inactives show at the top dose activity change, negative = growth inhibition, most hits filed as inhibitors; hit rate 12% among 420,000; note: potency is the fitted concentration of half-maximal effect; nearly all actives have a fitted effect of over 55% in size
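Cell growth measured by CellTiter-Glo luminescence after a minimum 48 h, 37 C compound exposure with 20 nM CPT in Tdp1-knockout DT40 cells stably expressing hTDP1, seeded 400/well; qHTS titration format.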
ELG1 DNA repair – qHTS screen for small molecules that inhibit ELG1-dependent DNA repair in human embryonic kidney (HEK293T) cells expressing luciferase-tagged ELG1. HEK293T ELG1-luciferase reporter, luminescence, 16 h; DNA damage induced by 5-fluorouridine. Potency, µM (doses to about 46.1 µM), for the others: at the highest dose activity change, negative = inhibition, most hits filed as inhibitors. hit rate 2.3% among 330,000; note: potency is the fitted concentration of half-maximal effect; nearly all actives have a fitted effect of over 55% in size
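In this reporter screen, reduction of luminescence relative to DMSO vehicle indicated activity. Compounds and 5-fluorouridine were added together to 2,000 cells per well, incubated for 16 hr at 37 °C, then developed with ONE-Glo.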
DT40 TDP1 no CPT – qHTS for Inhibitors of human tyrosyl-DNA phosphodiesterase 1 (TDP1): qHTS in cells in absence of CPT. AID 686978, 2013. Potency, µM (top dose mostly 46.2 µM), for the others: top-dose activity change, negative = growth inhibition, actives largely listed as inhibitors. hit rate 15% among 420,000. DT40 Tdp1-/- hTDP1 cells, no CPT, ATP luminescence, 48 h; note: potency is the fitted concentration of half-maximal effect; nearly all actives have a fitted effect of over 55% in size
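Chicken DT40 Tdp1-/- cells complemented with human TDP1, screened without camptothecin (DMSO vehicle only), 400 cells/well. Compounds pin-transferred, cells incubated at 37 °C for at least 48 hr. Growth read as ATP-dependent luminescence (CellTiter-Glo, 30 min at RT).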
* marks the source's active call; other numbers are inactive results; u = inconclusive; x = no result given; [ ] = another dose, or the depositor's remark. A selection: hits, their analogues and other compounds. The true share with any hit is near 19%. Unless noted, calls come from the whole dose curve; as a rule, active = well fitted curve in the direction sought with a large enough effect; inconclusive = small, poorly fitted or top-dose-only effect, or another doubt; inactive = no such curve, though single readings can be large; an effect the other way counts as inactive or inconclusive. Unless noted, % is set by controls: 0 for no effect and ±100 for the full control effect.

SMILES | IL-1B inflam inh | HT1080-NT tox | HT1080 IDH1KD tx | DT40 TDP1 CPT | ELG1 DNA repair | DT40 TDP1 no CPT
CCC(Oc1ccccc1-c1nnc(-c2ccccc2)o1)C(=O)Nc1ccc(C(C)=O)cc1 (stereo unspecified) | x | x | x | -15.5% | x | -21.7%
COc1ccc(-n2ccnc(NCc3ccc(C)cc3)c2=O)cc1OC | x | x | x | -26.9% | x | u
C[C@@H]1CN([C@H](C)CO)C(=O)c2cc(-c3ccccc3)cnc2O[C@@H]1CN(C)C(=O)C1CCOCC1 | 8.1 | 13.9% | -5.1% | -5.4% | x | -20.1%
O=C(CSc1ncnc2c1cnn2-c1cccc(Cl)c1)NCC1CCCO1 (stereo unspecified) | -16.6 | 9.2% | 20.7% | u | -13.4% | 14.6µM*
N=C(N)SCc1cn(-c2ccccc2)nc1-c1ccc(Br)cc1 | -77.4* | 5.17µM* | 5.17µM* | 9.2µM* | 5.9% | 7.31µM*
CC(C)NC(=O)c1nn2c(C(F)(F)F)cc(-c3ccco3)nc2c1Cl | 13.9 | -6.0% | 0.7% | -14.7% | -2.3% | u
Cc1cc2c(cc1C)CSC(c1c(O)ccc3ccccc13)SC2 | -78.2* | 23.1µM* | u | u | u | u
O=C(C[n+]1cc(-c2ccc(F)cc2)n2c1CCC2)Nc1nc(-c2ccc(F)cc2)cs1 | -11.7 | 4.5% | 5.7% | u | 1.6% | u
CCCCN(C)CCCNC(=O)c1ccc2nc(N3CCCCC3)sc2c1 | x | x | x | 23.1µM* | x | u
O=C(Nc1cc(Cl)ccc1N1CCOCC1)C1=COCCO1 | -9.1 | -3.9% | -11.7% | 0.4% | -3.9% | -21.8%
CCN(CC(=O)Nc1ccc(NC(C)=O)cc1)C(=O)c1ccc(N(C)S(=O)(=O)c2ccc(C)cc2)cc1 | 9.1 | -19.8% | -14.3% | 25.9µM* | x | u
CC(=O)c1cc(C#N)c(SCC(=O)OC(C)(C)C)nc1C | -25.4 | -3.6% | -7.0% | 20.6µM* | 12.2% | u
CCN(CC)CCCNC(=O)CN1C(=O)CCn2nc(-c3cn(C)c4ccccc34)cc21 | x | x | x | -1.3% | x | 9.1%
O=C(N=Nc1c(O)[nH]c2ccccc12)c1ccco1 | u | -17.2% | -16.6% | u | u | 16.4µM*
C#CCNc1cc(-c2ccccc2)nc2ncnn12 | 21.4 | -0.9% | 5.9% | -6.9% | 5.6% | 2.5%
COc1ccc(-n2ccn3c(CC(C)(C)CC(=O)O)nnc3c2=O)cc1 | x | x | x | -12.9% | x | -5.6%
CCOc1nsc(OCC)n1 | 20.2 | 0.2% | 16.0% | 2.2% | -11.0% | 0.1%
O=S1(=O)CC(N2CC=CC2)CN1C1CCCCC1 (stereo unspecified) | -9.4 | 22.4% | 22.0% | u | x | u
COc1ccc(CCNC(=O)Cn2nnc(-c3ccc(C(F)(F)F)cc3)n2)cc1OC | x | x | x | -1.0% | x | -23.6%
CC1CC(C)CN(C(=O)C(C)N(C)CC(=O)Nc2ccc(F)cc2)C1 (stereo unspecified) | 12.3 | 0.0% | -1.7% | -28.5% | -3.7% | u
O=c1c2ccccc2c(C=Nc2ccccc2O)c(O)n1-c1nccs1 | -28.7 | u | 4.8% | -29.4% | 16.4µM* | u
COc1cc(NC(=O)C(C)Oc2ccccc2)c(OC)cc1NC(=O)c1ccccc1 (stereo unspecified) | -17.2 | -2.4% | -11.0% | 20.6µM* | 14.6µM* | u
CN(C)S(=O)(=O)c1ccc(Cl)c(NC(=O)CN2CCN(Cc3ccc4c(c3)OCO4)CC2)c1 | 15.1 | 0.0% | -2.7% | u | 20.6µM* | 20.6µM*
Cc1cccc(NC(=S)N(CCN2CCOCC2)Cc2cc3cc4c(cc3[nH]c2=O)OCCO4)c1 | -28.3 | -4.6% | -12.4% | u | u | 16.4µM*
Fc1ccc(Nc2cncc(-c3ccsc3)c2)cc1Cl | 0.0 | 4.2% | -6.5% | 16.4µM* | x | 18.4µM*
SMILES | IL-1B inflam inh | HT1080-NT tox | HT1080 IDH1KD tx | DT40 TDP1 CPT | ELG1 DNA repair | DT40 TDP1 no CPT
Cc1ccc(-c2nc3c(Cl)cc(C(F)(F)F)cn3c2Cc2ccccc2C(F)(F)F)cc1 | 17.7 | 10.4% | 4.6% | 1.2% | x | -23.1%
C=CC[N@@+]12CC[C@@]34c5ccccc5N5/C=C6/[C@H]7C[C@H]8[C@@]9(CC[N@@+]8(CC=C)C/C7=C/CO)c7ccccc7N(/C=C(/[C@@H](C[C@@H]31)/C(=C\CO)C2)[C@H]54)[C@@H]69 | x | x | x | 1.3%[21.1 µM] | x | -1.5%[21.1 µM]
O=C(Nc1cccc(S(=O)(=O)C(F)F)c1)c1ccc(S(=O)(=O)N2CCCCC2)cc1 | -61.9* | u | u | u | 13µM* | u
NC(=S)n1[nH]c(-c2ccc([N+](=O)[O-])cc2)c(N=Nc2cccc([N+](=O)[O-])c2)c1=O | 35.5 | 1.46µM* | 0.82µM* | u | 3.26µM* | u
CCOC(=O)c1ccccc1NC(=O)CCOc1ccccc1 | x | x | x | -5.7% | x | -19.6%
CCc1ccc([C@@H]2CC=C(C(=O)O)CN2S(=O)(=O)c2ccc(C)cc2)cc1 | 13.1 | 2.0% | 9.3% | -1.3% | 12.9% | -22.5%
Cc1nc(CN(C)C(=O)c2ccccc2OC2CCN(S(C)(=O)=O)CC2)cs1 | 3.0 | 10.1% | 14.0% | 1.2% | 0.8% | -17.6%
C(C#CCN1CCOCC1)#CCN1CCOCC1 | -10.7 | 3.0% | 9.9% | 4.7% | x | -22.6%
O=C(Nc1ccccc1)Nc1ccncc1 | 0.0 | -17.2% | -11.2% | u | u | 20.6µM*
CN1CCN(c2cc3c(c4c2[nH]c2ccccc24)C(=O)CC(C)(C)C3)CC1 | -64.7* | -9.2% | -25.8% | u | -10.8% | 16.4µM*
COc1ccc(/C=C2\SC(=S)N(CC3CCCO3)C2=O)cc1 (stereo unspecified) | -11.9 | 4.1% | 3.9% | 16.2% | u | -8.9%
CC(CSC(=O)c1ccccc1)C(=O)N1C[C@@H](Sc2ccccc2)C[C@H]1C(=O)O (stereo partly specified) | x | x | x | -1.2% | x | -4.0%
Cc1c(F)cccc1NC(=O)CCCCCC1NC(=O)NC1C (stereo unspecified) | -96.9* | 4.9% | 1.7% | 0.5% | 9.5% | -19.3%
COc1ccccc1CN1CCCC(n2cc(C(=O)N3CCCCC3)nn2)C1 (stereo unspecified) | x | x | x | 5.8%[9.04 µM] | x | -7.7%
COc1ccc(C2CC(c3ccccc3OC(C)=O)=NN2C(=O)/C=C/c2ccccc2)cc1 (stereo unspecified) | -22.1 | -1.1% | -23.1% | 20.6µM* | u | 16.4µM*
